Laboratory results as given in PubChem BioAssay.
Unmarked numbers belong to inactive results. Active and inactive are the calls of the source. Cut-off read from the data, not from the text of the source, unless noted: active = inhibition above about 42%; inactive = the rest.

Columns and labels:
[1] = StAR promoter reporter inhibitors, counter-screen for LRH-1 inverse agonist project, cell-based, luminescence, high throughput (AID 651611; in the data active = inhibition above about 28%); conditions: StAR promoter luciferase reporter counterscreen, at 3.6 µM, active compounds read high
[2] = target: Nuclear receptor subfamily 5 group A member 2 (Homo sapiens) (UniProt O00482); assay: NR5A2 activity suppression in reporter cells – cell-based, luminescence, confirmation (AID 651613); conditions: cell-based LRH-1 luciferase reporter, inverse agonism; at 3.6 µM; active compounds read high;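 note: HEK293T cells co-transfected with LRH-1 and StAR promoter luciferase reporter; 0% = vehicle wells and 100% = parental cells lacking receptor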
Sequence of Nuclear receptor subfamily 5 group A member 2 (Homo sapiens) (O00482 whole entry, looked up): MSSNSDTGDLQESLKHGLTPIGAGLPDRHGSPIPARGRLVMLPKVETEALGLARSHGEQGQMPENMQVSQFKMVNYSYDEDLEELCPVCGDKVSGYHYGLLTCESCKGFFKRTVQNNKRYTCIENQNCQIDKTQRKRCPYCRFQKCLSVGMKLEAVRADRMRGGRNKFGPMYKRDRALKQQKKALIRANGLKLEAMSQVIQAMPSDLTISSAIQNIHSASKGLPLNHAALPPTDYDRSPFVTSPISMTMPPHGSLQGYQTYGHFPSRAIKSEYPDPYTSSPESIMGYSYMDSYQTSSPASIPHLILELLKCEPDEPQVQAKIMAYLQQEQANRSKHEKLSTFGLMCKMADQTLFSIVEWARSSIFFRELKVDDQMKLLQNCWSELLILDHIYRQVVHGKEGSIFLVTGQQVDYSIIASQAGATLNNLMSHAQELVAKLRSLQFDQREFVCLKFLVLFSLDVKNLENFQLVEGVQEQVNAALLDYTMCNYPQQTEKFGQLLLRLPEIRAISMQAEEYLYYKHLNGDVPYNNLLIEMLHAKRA

[3] = target: Steroidogenic factor 1 (Homo sapiens) (UniProt Q13285); assay: inverse agonism at SF1 nuclear receptor – cell-based, luminescence, high throughput, counter-screen for LRH-1 inverse agonist project (AID 651614; in the data active = inhibition above about 44%;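 note: cells cotransfected with StAR promoter reporter and SF1 expression vector; 0% = vehicle on cells with receptor and 100% = vehicle on cells lacking receptor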); conditions: cell-based SF1 luciferase reporter, at 3.6 µM, active compounds read high
Sequence of Steroidogenic factor 1 (Homo sapiens) (Q13285 whole entry, looked up, the tested form may be a part): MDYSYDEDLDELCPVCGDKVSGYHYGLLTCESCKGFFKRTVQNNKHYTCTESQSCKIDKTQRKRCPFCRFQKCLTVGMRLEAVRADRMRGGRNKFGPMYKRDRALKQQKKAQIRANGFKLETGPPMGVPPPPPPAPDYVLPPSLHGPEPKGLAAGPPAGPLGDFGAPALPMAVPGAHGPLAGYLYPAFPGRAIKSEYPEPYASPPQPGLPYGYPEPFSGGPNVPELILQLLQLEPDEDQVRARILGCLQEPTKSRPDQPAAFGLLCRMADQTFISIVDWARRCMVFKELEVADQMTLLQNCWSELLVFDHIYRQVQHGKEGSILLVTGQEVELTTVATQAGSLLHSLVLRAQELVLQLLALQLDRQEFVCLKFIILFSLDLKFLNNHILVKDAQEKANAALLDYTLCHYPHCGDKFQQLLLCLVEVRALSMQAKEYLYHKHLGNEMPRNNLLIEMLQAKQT

[4] = compounds suppressing VP16-driven luciferase signal – cell-based, luminescence, high throughput, counter-screen for LRH-1 inverse agonist project (AID 651615; in the data active = inhibition above about 33%); conditions: Gal4-VP16 luciferase reporter cells, at 3.6 µM, active compounds read high

Structure (SMILES)	inhibition [1]	inhibition [2]	inhibition [3]	inhibition [4] [%]
CCC(C)(C)n1nnnc1CN1CCC(O)(c2cccc(C(F)(F)F)c2)CC1	8.87%	41.6% (active)	57.2% (active)	-2.12
O=[N+]([O-])c1ccc(N2CCN(S(=O)(=O)c3ccccc3)CC2)cc1NCc1cccnc1	6.64%	61% (active)	43.3% (active)	14.6
N#Cc1c(N)c(C#N)c(-c2ccc(O)cc2)c2c1CCCC2	6.6%	57.8% (active)	53.8% (active)	9.21
Cn1c(CN2CCN(c3cccc(Cl)c3)CC2)nc2ccccc21	-11.3%	23.1%	36.9%	-12.9
COc1cc(CCNc2ccc3nnc(-c4ccccc4)n3n2)cc(OC)c1OC	50.7% (active)	37.5%	28.6%	-65.1
C=CC[n+]1c(-c2ccc(Cl)cc2Cl)csc1Nc1c(C)n(C)n(-c2ccccc2)c1=O	10.3%	58.7% (active)	61% (active)	27.5
